Source: article PMC7862700, “An all-to-all approach to the identification of sequence-specific readers for epigenetic DNA modifications on cytosine”

Key:
Experiment in all cases: DAPPL (digital affinity profiling via proximity ligation, sequencing); 10 mM Tris-HCl pH 7.5, 50 mM NaCl, 1 mM DTT, 4% glycerol, room temperature, 30 min; GST-TFs on glutathione beads, 16-mer random dsDNA library, 0.1% formaldehyde crosslink after washing; high values mean tight binding
Conditions in all cases: protein: recombinant; tags: N-terminal GST; dsDNA, one strand shown
ERF = target: T1, ERF (Homo sapiens, UniProt P50548 1-548)
T1 sequence: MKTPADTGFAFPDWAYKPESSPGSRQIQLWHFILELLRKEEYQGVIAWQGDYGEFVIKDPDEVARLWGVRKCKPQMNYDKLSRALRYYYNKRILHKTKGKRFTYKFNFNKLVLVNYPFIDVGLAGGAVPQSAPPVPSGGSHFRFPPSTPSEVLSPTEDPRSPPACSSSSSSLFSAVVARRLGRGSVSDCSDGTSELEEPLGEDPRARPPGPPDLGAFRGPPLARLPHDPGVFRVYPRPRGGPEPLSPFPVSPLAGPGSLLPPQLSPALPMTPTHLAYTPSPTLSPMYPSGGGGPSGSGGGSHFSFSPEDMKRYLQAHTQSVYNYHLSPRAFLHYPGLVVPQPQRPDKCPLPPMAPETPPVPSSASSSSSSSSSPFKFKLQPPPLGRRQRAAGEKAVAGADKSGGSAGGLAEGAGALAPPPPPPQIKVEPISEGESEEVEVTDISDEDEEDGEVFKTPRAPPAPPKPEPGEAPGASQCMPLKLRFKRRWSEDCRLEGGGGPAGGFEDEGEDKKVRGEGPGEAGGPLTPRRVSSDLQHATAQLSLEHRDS
How it was run: (§1)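 Human transcription factors fused to GST were expressed in yeast, captured on glutathione beads, given DNA barcodes and pooled with a GST-only negative control. Pools were incubated with 200 nmole of a 16-mer random double-stranded DNA library in Tris/NaCl/DTT/glycerol buffer at room temperature for 30 min. They were then washed, crosslinked with 0.1% formaldehyde, proximity-ligated (BsaI/T4 ligase, 1 h, 37 °C), PCR-amplified and sequenced on an Illumina NextSeq500. Binding signal is each 6-mer's read frequency for a factor divided by its frequency for the GST control.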

ETV3L = target: T2, ETV3L (Homo sapiens, UniProt Q6ZN32 1-361)
T2 sequence: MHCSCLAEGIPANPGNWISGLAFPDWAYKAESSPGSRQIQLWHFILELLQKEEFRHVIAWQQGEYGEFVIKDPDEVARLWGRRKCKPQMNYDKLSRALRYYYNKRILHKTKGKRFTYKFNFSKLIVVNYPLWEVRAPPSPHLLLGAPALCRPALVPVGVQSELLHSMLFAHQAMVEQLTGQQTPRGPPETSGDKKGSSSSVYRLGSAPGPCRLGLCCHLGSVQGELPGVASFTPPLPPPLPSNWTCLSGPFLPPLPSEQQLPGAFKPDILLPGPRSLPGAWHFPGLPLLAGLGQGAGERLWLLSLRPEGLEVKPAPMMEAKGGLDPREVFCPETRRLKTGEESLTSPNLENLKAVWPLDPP
How it was run: as §1

ETS2 = target: T3, ETS2 (Homo sapiens, UniProt P15036 1-469)
T3 sequence: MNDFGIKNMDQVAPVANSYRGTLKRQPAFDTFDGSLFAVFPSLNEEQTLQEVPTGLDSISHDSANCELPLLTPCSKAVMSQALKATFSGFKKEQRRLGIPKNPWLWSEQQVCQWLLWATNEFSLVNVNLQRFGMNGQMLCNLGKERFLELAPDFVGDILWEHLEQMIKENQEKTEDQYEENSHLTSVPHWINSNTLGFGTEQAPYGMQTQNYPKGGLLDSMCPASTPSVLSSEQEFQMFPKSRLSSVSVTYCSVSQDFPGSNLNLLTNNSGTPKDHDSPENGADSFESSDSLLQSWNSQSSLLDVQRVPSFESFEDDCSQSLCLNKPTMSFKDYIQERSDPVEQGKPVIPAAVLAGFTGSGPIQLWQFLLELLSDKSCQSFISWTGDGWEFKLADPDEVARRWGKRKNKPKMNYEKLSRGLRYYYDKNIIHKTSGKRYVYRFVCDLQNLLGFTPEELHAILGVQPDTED
How it was run: as §1

SPDEF = target: T4, SPDEF (Homo sapiens, UniProt O95238 1-335)
T4 sequence: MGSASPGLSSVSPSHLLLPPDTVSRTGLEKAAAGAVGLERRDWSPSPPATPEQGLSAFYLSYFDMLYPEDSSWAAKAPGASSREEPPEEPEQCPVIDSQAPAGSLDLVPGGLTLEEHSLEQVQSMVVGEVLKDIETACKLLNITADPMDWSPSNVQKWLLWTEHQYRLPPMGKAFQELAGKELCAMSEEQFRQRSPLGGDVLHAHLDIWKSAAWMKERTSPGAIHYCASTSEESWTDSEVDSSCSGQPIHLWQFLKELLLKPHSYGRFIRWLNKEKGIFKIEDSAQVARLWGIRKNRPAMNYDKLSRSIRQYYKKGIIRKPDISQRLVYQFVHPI
How it was run: as §1

ETV7 = target: T5, ETV7 (Homo sapiens, UniProt Q9Y603 1-341)
T5 sequence: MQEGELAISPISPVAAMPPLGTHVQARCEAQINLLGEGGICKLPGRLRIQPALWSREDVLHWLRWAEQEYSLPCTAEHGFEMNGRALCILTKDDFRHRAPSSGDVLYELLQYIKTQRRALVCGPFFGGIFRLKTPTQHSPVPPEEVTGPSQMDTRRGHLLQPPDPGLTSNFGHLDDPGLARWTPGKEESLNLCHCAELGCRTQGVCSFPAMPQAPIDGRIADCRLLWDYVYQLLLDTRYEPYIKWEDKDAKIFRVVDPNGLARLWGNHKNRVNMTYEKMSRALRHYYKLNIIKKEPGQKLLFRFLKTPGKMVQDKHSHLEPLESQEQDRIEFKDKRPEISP
How it was run: as §1

ELF5 = target: T6, ELF5 (Homo sapiens, UniProt Q9UKW6-2 1-255)
T6 sequence: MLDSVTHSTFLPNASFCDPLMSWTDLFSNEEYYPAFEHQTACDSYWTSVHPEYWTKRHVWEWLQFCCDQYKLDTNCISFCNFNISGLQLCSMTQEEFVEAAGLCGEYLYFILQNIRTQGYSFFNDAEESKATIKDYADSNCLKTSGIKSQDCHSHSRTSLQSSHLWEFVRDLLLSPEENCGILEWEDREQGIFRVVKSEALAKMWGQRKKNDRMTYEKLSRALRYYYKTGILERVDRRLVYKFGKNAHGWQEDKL
How it was run: as §1

ETV3 = target: T7, ETV3 (Homo sapiens, UniProt P41162-2 1-143)
T7 sequence: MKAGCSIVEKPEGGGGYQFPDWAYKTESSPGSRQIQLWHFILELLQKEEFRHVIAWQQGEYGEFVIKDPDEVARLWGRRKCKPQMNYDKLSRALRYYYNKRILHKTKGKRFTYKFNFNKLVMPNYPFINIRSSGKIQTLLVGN
How it was run: as §1

ETV6 = ETV6 (Homo sapiens, UniProt P41212 1-452)
How it was run: as §1

Sequence of ETV6 (P41212 whole entry): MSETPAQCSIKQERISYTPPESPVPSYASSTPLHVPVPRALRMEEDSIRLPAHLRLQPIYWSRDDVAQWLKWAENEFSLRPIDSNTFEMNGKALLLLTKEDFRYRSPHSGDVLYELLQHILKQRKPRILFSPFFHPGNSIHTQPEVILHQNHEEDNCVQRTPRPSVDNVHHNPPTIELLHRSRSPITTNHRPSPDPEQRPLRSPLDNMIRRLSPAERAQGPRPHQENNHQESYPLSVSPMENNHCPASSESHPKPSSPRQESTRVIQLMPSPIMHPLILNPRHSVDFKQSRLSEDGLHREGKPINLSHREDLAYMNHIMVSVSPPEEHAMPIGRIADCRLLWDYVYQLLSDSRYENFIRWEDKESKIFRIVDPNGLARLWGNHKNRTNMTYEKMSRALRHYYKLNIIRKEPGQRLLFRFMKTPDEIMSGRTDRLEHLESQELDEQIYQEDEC

Row | Sequence | binding signal (ERF) | binding signal (ETV3L) | binding signal (ETS2) | binding signal (SPDEF) | binding signal (ETV7) | binding signal (ELF5) | binding signal (ETV3) | binding signal (ETV6)
1 | AATTCA | 1.22 fold enrichment (6-mer frequency, TF over GST control) | 1.35 fold enrichment (6-mer frequency, TF over GST control) | 1.39 fold enrichment (6-mer frequency, TF over GST control) | 1.24 fold enrichment (6-mer frequency, TF over GST control) | 1.28 fold enrichment (6-mer frequency, TF over GST control) | 1.3 fold enrichment (6-mer frequency, TF over GST control) | 1.31 fold enrichment (6-mer frequency, TF over GST control) | 1.23 fold enrichment (6-mer frequency, TF over GST control)
2 | GCATCC | 1.43 fold enrichment (6-mer frequency, TF over GST control) | 1.56 fold enrichment (6-mer frequency, TF over GST control) | 1.61 fold enrichment (6-mer frequency, TF over GST control) | 2.71 fold enrichment (6-mer frequency, TF over GST control) | 1.43 fold enrichment (6-mer frequency, TF over GST control) | 1.64 fold enrichment (6-mer frequency, TF over GST control) | 1.62 fold enrichment (6-mer frequency, TF over GST control) | 1.57 fold enrichment (6-mer frequency, TF over GST control)
3 | CTCGCC | 1.4 fold enrichment (6-mer frequency, TF over GST control) | 1.2 fold enrichment (6-mer frequency, TF over GST control) | 1.25 fold enrichment (6-mer frequency, TF over GST control) | 1.07 fold enrichment (6-mer frequency, TF over GST control) | 1.16 fold enrichment (6-mer frequency, TF over GST control) | 1.26 fold enrichment (6-mer frequency, TF over GST control) | 1.2 fold enrichment (6-mer frequency, TF over GST control) | 1.29 fold enrichment (6-mer frequency, TF over GST control)
4 | TATGCA | 1.25 fold enrichment (6-mer frequency, TF over GST control) | 1.27 fold enrichment (6-mer frequency, TF over GST control) | 1.29 fold enrichment (6-mer frequency, TF over GST control) | 1.36 fold enrichment (6-mer frequency, TF over GST control) | 1.18 fold enrichment (6-mer frequency, TF over GST control) | 1.23 fold enrichment (6-mer frequency, TF over GST control) | 1.33 fold enrichment (6-mer frequency, TF over GST control) | 1.15 fold enrichment (6-mer frequency, TF over GST control)
5 | AAAGAT | 1.24 fold enrichment (6-mer frequency, TF over GST control) | 1.17 fold enrichment (6-mer frequency, TF over GST control) | 1.16 fold enrichment (6-mer frequency, TF over GST control) | 1.23 fold enrichment (6-mer frequency, TF over GST control) | 1.12 fold enrichment (6-mer frequency, TF over GST control) | 1.15 fold enrichment (6-mer frequency, TF over GST control) | 1.28 fold enrichment (6-mer frequency, TF over GST control) | 1.17 fold enrichment (6-mer frequency, TF over GST control)
6 | CAACAT | 1.23 fold enrichment (6-mer frequency, TF over GST control) | 1.2 fold enrichment (6-mer frequency, TF over GST control) | 1.17 fold enrichment (6-mer frequency, TF over GST control) | 1.17 fold enrichment (6-mer frequency, TF over GST control) | 1.08 fold enrichment (6-mer frequency, TF over GST control) | 1.16 fold enrichment (6-mer frequency, TF over GST control) | 1.22 fold enrichment (6-mer frequency, TF over GST control) | 1.09 fold enrichment (6-mer frequency, TF over GST control)
7 | TGGTAT | 1.34 fold enrichment (6-mer frequency, TF over GST control) | 1.37 fold enrichment (6-mer frequency, TF over GST control) | 1.33 fold enrichment (6-mer frequency, TF over GST control) | 1.42 fold enrichment (6-mer frequency, TF over GST control) | 1.35 fold enrichment (6-mer frequency, TF over GST control) | 1.37 fold enrichment (6-mer frequency, TF over GST control) | 1.28 fold enrichment (6-mer frequency, TF over GST control) | 1.31 fold enrichment (6-mer frequency, TF over GST control)
8 | AATTTT | 1.36 fold enrichment (6-mer frequency, TF over GST control) | 1.3 fold enrichment (6-mer frequency, TF over GST control) | 1.23 fold enrichment (6-mer frequency, TF over GST control) | 1.22 fold enrichment (6-mer frequency, TF over GST control) | 1.14 fold enrichment (6-mer frequency, TF over GST control) | 1.23 fold enrichment (6-mer frequency, TF over GST control) | 1.2 fold enrichment (6-mer frequency, TF over GST control) | 1.13 fold enrichment (6-mer frequency, TF over GST control)
